Experimental findings from ChEMBL document CHEMBL4513216, “Probing the Open Global Health Chemical Diversity Library for Multistage-Active Starting Points for Next-Generation Antimalarials” (ACS Infect Dis, 2020) are described below.

Screen size: about 69,000 compounds; about 8,600 (12%) showed an effect of 50% or more. This excerpt belongs to a sample that is enriched for strong results.

In the experiment the test system is Plasmodium berghei. The experiment is described as follows: Screen against P. berghei liver stage (PbLuc), transformed with Luciferase, at 10uM. The class given is functional, HepG2. The note with it: tested at 10 uM.
Turning to `O=c1[nH]nc2c(S(=O)(=O)N3CCN(c4ccc(F)cc4)CC3)cccn12`, the INHIBITION turned out to be 39.5%.
The result for `Cc1ccc2c(c1)OCCCC2NCc1nnc2n1CCCCC2` (stereo not drawn) reads -14.2%.
Take `Cc1ccc(-c2cc(CN3CCc4cncnc4C3)on2)cc1`: the INHIBITION is listed as -8.91%.
Take `NC(=O)Cn1c(CO)cnc1SCC(=O)NCc1ccccc1Cl`: the INHIBITION is on record as -20.8%.
Regarding `Cc1nc(CN(Cc2ccccc2F)C2CCC2)no1`, the INHIBITION is -16.6%.
The result for `O=C(c1cc(-c2ccco2)cs1)N1CCCC1` reads -12.2%; that for `COc1ccc(CN2CCCC2)cc1Oc1ccc2c(c1)CC(CN)O2` (stereo not drawn), -27%.
Consider `O=C(c1ccnnc1)N1CCN(Cc2ccncc2)c2ncccc2C1`, for which the INHIBITION is 23.3%.
For the compound `COCCN1C[C@@H]2[C@@H](OC)CCN(Cc3ccc(C)o3)[C@@H]2C1`, the INHIBITION is reported as 15.4%.
The result for `CCc1cccc(N2CCC(NC(=O)C3CCCO3)CC2)c1` (stereo not drawn) reads 48.2%.
Regarding `COC(=O)CNC(=O)c1sc(-c2ccc(Cl)s2)nc1C`, the INHIBITION is recorded as -58%.
The result for `CCn1cc(C(=O)N2C[C@H]3CC(Oc4ccccc4)C[C@H]3C2)cn1` (stereo partly drawn) reads -17.715%; that for `CCC(=O)N1CCCC1c1csc(Nc2cnccn2)n1` (stereo not drawn), -4.82%; that for `CCc1nc(C)c(-c2nccn2CC2CCN(C3CCCC3)CC2)[nH]1`, 22.5%.
For the compound `O=C(c1ccco1)N1CCCC2(CCN(CCN3CCCC3)C2=O)C1` (stereo not drawn), the INHIBITION was 58.5%.
The result for `CCCn1nc(C)c(-c2cncn2CCN(C)C2CCCC2)c1C` reads -0.232%.
Consider `CC(CC(=O)N1CCCS1(=O)=O)c1ccccc1C(F)(F)F` (stereo not drawn), for which the INHIBITION turned out to be 50.1%.
Consider `OCc1cn(Cc2cccc(F)c2)nn1`, for which the INHIBITION amounted to 28.5%.
Consider `CC(=O)N1[C@H](Cn2cncn2)C[C@@H]2CN(C(=O)c3ccoc3)CC[C@@H]21`, for which the INHIBITION came to -22.1%.
As for `CCc1ccccc1CNC(=O)NCc1cnn(C)c1`, the INHIBITION came out at 13.9%.
Regarding `CC(=O)c1ccc(N2CCC3(CC2)CC(=O)N(C)C3)nc1`, the INHIBITION was 34.1%.
The figure for `CN(C)c1ccccc1C(=O)N1CCOC2(CNCCOC2)C1` (stereo not drawn) is 8.53%; for `c1cnn(Cc2ccc(CN3CCC4(CCNCC4)C3)cc2)c1` it is 60.3%.
As to `CC(C)c1nnc2n1CCN(C(=O)c1cn(-c3ccccc3)nn1)C2`, the INHIBITION stood at 21.1%.
Take `Cc1[nH]ccc1C(=O)N[C@H]1CN(CCO)C[C@@H]1C1CC1`: the INHIBITION came to 9.89%.
Take `Cc1ccccc1C(=O)NC[C@@H]1CCN(C(=O)c2cccn2C)C[C@H]1O`: the INHIBITION turned out to be 17.4%.
The figure for `COc1ccc(Oc2ncccc2C(F)(F)F)cc1CN1CCCC1` is 66.6%.
On to `O=C(Cc1ccccc1)N1CC[C@H]2[C@@H]1CCC(=O)N2Cc1ccncc1`, for which the INHIBITION is recorded as 3.25%.
The figure for `Cc1cc(C)n(CC2CCCN2CC(=O)N(C)Cc2ccco2)n1` (stereo not drawn) is 4.71%; for `CC(=O)N[C@H]1CN(S(=O)(=O)N(C)Cc2ccccc2)C[C@@H]1C1CC1` it is 64.4%; for `CCn1cnnc1CNC(=O)N(C)Cc1cccc(OC(F)F)c1` it is 36.1%.
As for `CCN(Cc1ccc2c(c1)OCCO2)C(=O)c1ccc(C)[nH]c1=O`, the INHIBITION is listed as -4.43%.
The result for `COc1cccc(CN2C[C@@H]3COC[C@]3(CNC(=O)C3CC3)C2)c1` reads 43%; that for `CCOC1COC2(CCN(c3cccc(C)n3)CC2)C1` (stereo not drawn), 16.6%; that for `Cc1nnc(CCNC2CCN(c3ncnc4c(C)csc34)CC2)s1`, 61.8%.
`CCCNC(=O)Nc1cccc2c1CCN(S(C)(=O)=O)C2`: the INHIBITION worked out at -9.48%.
Turning to `CCOc1ccc(C(C)Nc2ncnc3c2CCNC3)cc1OCC` (stereo not drawn), the INHIBITION is given as 47.9%.
The figure for `c1coc(CN2CCCn3c(nnc3Cn3cccn3)C2)c1` is 4.68%; for `CCc1nc2n(n1)CC(NCc1cnc(N(CC)CC)s1)CC2` (stereo not drawn) it is 30.5%; for `CC(CCNC(=O)NCCc1ccc(S(N)(=O)=O)cc1)c1ccccc1` (stereo not drawn) it is 54.8%.
As for `Cc1nn(C)c2nc(N3CCCCC3c3ccc(F)cc3)sc12` (stereo not drawn), the INHIBITION amounted to -11.6%.
On to `CN(C)[C@@H]1COC[C@@H]2CN(Cc3ccc4c(c3)OCO4)C[C@@H]21`, for which the INHIBITION is recorded as -13.7%.
Consider `Cc1nc(N(C)C)nc(C)c1NC(=O)c1ccco1`, for which the INHIBITION is given as -2.74%.
The result for `CCCN1CCN(C(=O)c2cnn(-c3ccccc3F)c2)CC1` reads -39.9%; that for `COc1cccc(C2CCCN2Cc2nnnn2C2CC2)c1` (stereo not drawn), 51.6%; that for `CNC(=O)c1c(C)cccc1NCC(=O)Nc1cc(C)nn1C`, 19.1%.
On to `CCOc1nc2cnccc2n(CC(=O)NCc2ccc(C)cc2)c1=O`, for which the INHIBITION is reported as 53.1%.
In the case of `Cc1cc(-c2cnc(NCc3ccc4c(c3)OCO4)nc2C(C)C)on1`, the INHIBITION turned out to be 90.5%.
As for `CN(C)[C@@H]1CO[C@H](CNC(=O)Nc2ccccc2)[C@H]1O`, the INHIBITION worked out at 11.6%.
In the case of `O=C(CCn1c(=O)oc2ccccc21)NCC(O)c1ccc(Cl)cc1` (stereo not drawn), the INHIBITION was determined as 18.2%.
The figure for `c1ccc(-c2nnc(N3CCCC4(CCOC4)C3)s2)cc1` (stereo not drawn) is 56.5%.
The result for `O=S1(=O)c2cnccc2OC(COc2ccccc2)CN1CC1CC1` (stereo not drawn) reads 22.2%; that for `Cc1ccc2c(n1)N(CC1CC1)CCN(Cc1cnn(C)c1)C2`, 55.4%.
